For 105 compounds, INHIBITION results are on record in ChEMBL document CHEMBL4513216, “Probing the Open Global Health Chemical Diversity Library for Multistage-Active Starting Points for Next-Generation Antimalarials” (ACS Infect Dis, 2020).

Out of some 69,000 compounds screened, about 8,600 (12%) showed an effect of 50% or more. The full list was thinned out, with strong results kept by preference.

For this assay, the system named is Plasmodium berghei. In words: Screen against P. berghei liver stage (PbLuc), transformed with Luciferase, at 10uM. The format is functional, HepG2. The conditions noted are these: tested at 10 uM.
As for `Cc1cc(C)n(C2CCN(c3ncnc4c3CCNCC4)C2)n1` (stereo not given), the INHIBITION worked out at 42.1%.
With `CN(C)C(=O)CN1CCCC(CCCc2ccccn2)(C(N)=O)C1` (stereo not given), the INHIBITION is recorded as -50.2%.
`CC(C)c1noc(CN(Cc2ccccc2)C2CC2)n1`: the INHIBITION is recorded as 54.5%.
With `CC(C)Nc1nc(O)cc(C2CC(=O)N(C3CCCCC3)C2)n1` (stereo not given), the INHIBITION is recorded as -23.245%.
With `CO[C@@H]1CCC[C@@H](NC(=O)C(C)(C)c2cccc(F)c2)[C@H]1O` the figure was 10.855%; with `COc1ccc(C)cc1Nc1nc2c(C)nn(C)c2c(=O)n1C`, -2.13%; with `CCN1CCO[C@@H]2CN(C(=O)COC3CCCC3)C[C@@H]2C1`, 0.804%.
With `O=C(Cc1cccc(F)c1)NCCNc1ncccn1`, the INHIBITION is 37.4%.
For the compound `COc1cccc(C(CO)NC(=O)Cc2cccc(C)c2)c1` (stereo not given), the INHIBITION was 53.4%.
As to `CN1CCC(c2cccc(Cc3ccc(C(F)(F)F)cc3)n2)CC1`, the INHIBITION was 85.7%.
Turning to `CN(C)S(=O)(=O)N1CCC(c2cccc(Cc3ccccc3Cl)n2)CC1`, the INHIBITION was 96%.
For the compound `Cc1cc(C(F)(F)F)nn1CC(C)C(=O)Nc1ccccn1` (stereo not given), the INHIBITION was found to be -22.2%.
As for `Cc1ccc(-c2nc(CC(=O)N3CCN(c4cnccn4)CC3)cs2)o1`, the INHIBITION stood at -11.4%.
Consider `CCS(=O)(=O)N1C[C@H]2CN(Cc3cccc(C)c3)C(=O)[C@H]2C1`, for which the INHIBITION was -1.36%.
`Cc1cc(C(=O)NC2CCCc3c2cnn3-c2cccc(C)c2C)[nH]n1` (stereo not given): the INHIBITION is listed as 91%.
Then `Fc1ccc(C2(c3noc(CCN4CCCCO4)n3)CCOC2)cc1` (stereo not given), with -23.4%; and `COc1cc(C(=O)N(Cc2cnn(C)c2)C(C)C)ccc1OC(C)C`, with 27.8%.
As for `COCC(=O)NC[C@]12COC[C@H]1CN(c1ncc(F)cn1)C2`, the INHIBITION is -22.1%.
Turning to `CC(C)CCN(C)C(=O)c1nc(S(C)(=O)=O)n2ccccc12`, the INHIBITION is 46.5%.
As to `CC(NS(C)(=O)=O)C(=O)N(C)Cc1csc(-c2cccs2)n1` (stereo not given), the INHIBITION worked out at -102%.
Regarding `CC(C)CN1CCS(=O)(=O)[C@@H]2CCN(S(=O)(=O)c3ccccc3)CC[C@@H]21`, the INHIBITION was 8.85%.
`CC(C)Oc1ccccc1NC(=O)N1CCC(n2cncn2)CC1`: the INHIBITION is listed as 56.6%.
For `CC(C)N(C)S(=O)(=O)NCc1cccnc1N(C)C`, the INHIBITION is recorded as 55%.
Regarding `CCCc1nnsc1C(=O)N1CCN(CC(O)C2CC2)CC1` (stereo not given), the INHIBITION amounted to 37.4%.
Turning to `CCC(Nc1cccc(OC)c1)C(=O)NCc1ccc2c(c1)OCO2` (stereo not given), the INHIBITION is given as 36.4%.
Regarding `CC(C(=O)N1CCc2ccccc2C1)N(C)Cc1cscn1` (stereo not given), the INHIBITION turned out to be 32.9%.
Regarding `CC(=O)c1c(F)cccc1N1CCC(CS(N)(=O)=O)CC1`, the INHIBITION is recorded as 30.1%.
In the case of `Cc1nonc1C1CCCN1C(=O)c1cn2ccsc2n1` (stereo not given), the INHIBITION was determined as -16.6%.
As to `Cc1cccc(CN2CCC3(CCCN(C(=O)NC4CC4)C3)C2=O)n1` (stereo not given), the INHIBITION is given as 0%.
`Cc1nc2c(c(NC(C)C)n1)CCN(C(=O)CCO)CC2`: the INHIBITION is reported as 46.6%.
Turning to `CC(C)OCCN(C)C(C)c1cccc(S(N)(=O)=O)c1` (stereo not given), the INHIBITION is given as 26.3%.
As to `Cc1cc(SCC(N)=O)nc(-c2ccc(F)cc2)n1`, the INHIBITION turned out to be -6.18%.
With `Cc1nc(N2CCCC(N3CCCC3)C2)c2cnn(C)c2n1` (stereo not given) the figure was 55.1%; with `O=C(c1ccnc(-n2ccnc2)c1)N1CCCC(n2cccn2)C1` (stereo not given), 36.1%.
Take `O=C(c1csc(-c2nnc[nH]2)n1)N1CCCCC1Cn1cccn1` (stereo not given): the INHIBITION was 18.2%.
Then `COc1c(CNC2CCCN(c3ncccn3)C2)c(C(C)C)nn1C` (stereo not given), with 42.9%; and `O=C(C1CC1)N1CCC(c2nc(O)c3c(n2)CN(C2CCCC2)CC3)C1` (stereo not given), with 5.11%; and `CC(C)CCNC(=O)CNC(=O)N1CCc2c([nH]c3ccc(Cl)cc23)C1`, with -2.13%.
Turning to `Cc1nc(-c2ccccc2)sc1CSCCC(N)=O`, the INHIBITION is recorded as 60.8%.
Take `CC(C)c1nc(C2CCCN(C(=O)CCc3cscn3)C2)no1` (stereo not given): the INHIBITION is on record as -43.5%.
`Cc1ccc(C)c(C(=O)N2CCN(C(=O)Cc3ccccn3)CC2)c1`: the INHIBITION turned out to be 29.7%.
On to `CN1CCC(NC(=O)NCc2csc(Br)c2)CC1`, for which the INHIBITION is recorded as 45.9%.
For `Cc1cnn(CC2CCCCN2C(=O)c2cccnc2N(C)C)c1` (stereo not given), the INHIBITION was found to be 15.5%.
As to `CCSc1cc(C(=O)NCCNC(=O)Cc2ccccc2)ccn1`, the INHIBITION is given as 26.9%.
With `Cc1nc(NCc2nonc2C)cc(C(C)Cn2nc(C)c(C)c2C)n1` (stereo not given) the figure was 43.8%.
For the compound `Cc1cc2[nH]c(=O)c(=O)[nH]c2cc1S(=O)(=O)NC1CCCCC1`, the INHIBITION was -27.7%.
With `CC(C)C1CN(c2cccc(C#N)n2)CCCN1Cc1ccc(F)cc1` (stereo not given) the figure was 68.5%.
Regarding `CNCC(=O)N1CCCC(c2cccc(Nc3nc(C)cc(C)n3)n2)C1` (stereo not given), the INHIBITION is on record as 33%.
Regarding `COC(=O)c1cccn1C1CCN(Cc2cccc(C(N)=O)c2)CC1`, the INHIBITION is 45.1%.
Then `CCCC(=O)N(CCCN1CCOCC1)c1nc2c(C)c(C)ccc2s1`, with 60.1%; and `Nc1nc2c(c(NCC(c3cccnc3)N3CCOCC3)n1)CCCC2` (stereo not given), with -21.3%.
Turning to `CCn1cc(CN2CCc3nc(-c4ccccn4)nc(O)c3C2)cn1`, the INHIBITION is listed as 1.5%.
As for `Cc1cnn(C2CN(CC(O)Cn3cccn3)C2)c1` (stereo not given), the INHIBITION is recorded as 36.6%.
For the compound `Cc1cc(C(=O)NCc2cccnc2N2CCCC(O)C2)c(C)o1` (stereo not given), the INHIBITION was found to be 55%.
For the compound `CN(Cc1cc2cc(F)ccc2[nH]1)C(=O)C1CC(=O)N(C2CCCC2)C1` (stereo not given), the INHIBITION turned out to be 26.5%.
Then `CS(=O)(=O)c1ccccc1N[C@@H]1c2ccccc2C[C@@H]1O`, with 67.5%.
With `O=C(NCC1CCC1)c1ccc(-n2ccnc2)nn1`, the INHIBITION was found to be -15%.
In the case of `CNc1cc(C)nc(C2COCCN2CCc2ccccc2)n1` (stereo not given), the INHIBITION is given as -2.9%.
In the case of `Cc1cc(C2CCCN(CC(=O)N3CCc4ccccc43)C2)n[nH]1` (stereo not given), the INHIBITION came out at 15.2%.
For `Cc1nc(-c2cnn(C)c2)nc2c1CN(C(=O)c1cccn1C)CC2`, the INHIBITION was -6.46%.
On to `CNC(=O)C1(CCCc2ccccn2)CN(Cc2coc(C)n2)C1`, for which the INHIBITION was found to be 14.6%.
For the compound `CNC(=O)COC(=O)c1cccc(-n2ccc(C(F)(F)F)n2)c1`, the INHIBITION is reported as 40.6%.
`Cn1ccc2c(ccn2CC(=O)Nc2ccc(Br)cc2)c1=O`: the INHIBITION is 63.5%.
With `CCC1CCCCCN1C(=O)c1ccc(N2CCC(O)CC2)cc1` (stereo not given) the figure was -45.2%.
For the compound `CC(C)n1[nH]c(=O)c2c1NC(=O)CSC2C1CCCCC1` (stereo not given), the INHIBITION amounted to 62.5%.
Consider `CCOC1CCN(C(=O)NCCc2ccn(-c3ccccc3)n2)CC1`, for which the INHIBITION is -10.1%.
As to `CCn1nc(C)c(CNC(=O)C2COc3ccccc3C2)c1C` (stereo not given), the INHIBITION is 15.9%.
Then `O=C(CCNc1ncccn1)N1CCN(c2nccs2)CC1`, with 45.7%; and `CSCC[C@H](NC(=O)N1CCC(Cc2ccccc2)CC1)C(=O)O`, with 20%.
For `Cn1cc(C2CCCN2C(=O)c2cnc(-c3ccco3)s2)cn1` (stereo not given), the INHIBITION is on record as 23.6%.
On to `CC(C)[C@@H]1CN(C(=O)NCc2ccco2)C[C@H]1N(C)C`, for which the INHIBITION is listed as 31.4%.
Then `Nc1nccc(N[C@H]2CN(CC(=O)NC3CCCCC3)C[C@@H]2C2CC2)n1`, with 56.2%; and `Cc1nc(CN2CCc3nn(C)c(=O)cc3C2)oc1C`, with -3.7%.
With `CN1CCN(C(=O)c2cc3sccc3n2Cc2ccccc2)CC1` the figure was 11.7%; with `COC(=O)c1ccc(Cn2nc(C)cc2C)cc1`, -60.4%.
In the case of `CNC(=O)C1(Cc2cc(C(C)C)no2)CCN(Cc2cccnc2)C1` (stereo not given), the INHIBITION is given as 13.125%.
In the case of `Cn1nc(C(C)(C)C)cc1NC(=O)Cn1ccnc1`, the INHIBITION worked out at 11.2%.
Then `CN1CC2(CCN(C(=O)c3cccc(-n4cccn4)c3)CC2)OC1=O`, with 12%; and `COCCN1CCO[C@@H]2CN(Cc3sccc3C)C[C@@H]2C1`, with 24.6%.
`COCc1cc(N(C)Cc2ccccn2)nc(C(C)(C)C)n1`: the INHIBITION is reported as 27.7%.
In the case of `CC(Cn1cccn1)NCc1ccc(OCc2ccncc2)cc1` (stereo not given), the INHIBITION came to 56.4%.
As to `O=C(C(CNCc1ccccn1)c1ccccc1)N1CCOCC1` (stereo not given), the INHIBITION is -5.32%.
For the compound `CN(Cc1ccco1)C[C@H]1OC[C@@H]2CCN(Cc3ccncc3)C[C@@H]21`, the INHIBITION is given as -46.8%.
Consider `COCCN1CCC2(CC1)CC(NCc1ccc(C)s1)c1ccccc12` (stereo not given), for which the INHIBITION was found to be 45.7%.
With `c1ccc(COc2ccccc2CNC2CCc3ncnn3C2)cc1` (stereo not given), the INHIBITION worked out at 26.9%.
Take `CCn1ccnc1CN(C)C(=O)Cn1ccc2ccccc2c1=O`: the INHIBITION is listed as 3.04%.
For the compound `NC(=O)C1CCN(C(=O)Cc2cnc(-c3c(Cl)cccc3Cl)s2)CC1`, the INHIBITION is 37.9%.
`OC12CCC(CC1)N(Cc1ccc(F)cc1)C2CN1CCOCC1` (stereo not given): the INHIBITION is given as 9.36%.
Consider `Cc1nc(C2CCCN2CC(=O)NCCOc2cccc(F)c2)no1` (stereo not given), for which the INHIBITION amounted to 2.8815%.
As to `COc1ccc(CCNC(=O)CN2CCCC2c2noc(C)n2)cc1` (stereo not given), the INHIBITION is given as -3.2%.
Consider `COC1COC2(CCN(Cc3ccc(Cl)cc3)CC2)C1` (stereo not given), for which the INHIBITION is 19.5%.
`Cc1nc(CN2CCCC(Cn3cncn3)C2)nc2ccccc12` (stereo not given): the INHIBITION is reported as 29.95%.
On to `CS(=O)(=O)CCC(=O)NC1(c2cccc(C(F)(F)F)c2)CCC1`, for which the INHIBITION is reported as 65.6%.
As for `c1ccc(Cc2cncc(C3CCCN3C3CCOCC3)n2)cc1` (stereo not given), the INHIBITION worked out at 10.175%.
In the case of `Cc1ccc(S(N)(=O)=O)cc1C(=O)NC1CCN(C2CC2)CC1`, the INHIBITION was found to be -10.9%.
Consider `NC(=O)C1CCCN1C(=O)c1cccc2c1OCO2` (stereo not given), for which the INHIBITION worked out at -27.3%.
Take `Cc1cc(-c2cnc(C)nc2CN(C)C(=O)c2cc(C3CC3)on2)on1`: the INHIBITION is -18.9%.
For `COc1ccc2c(c1)NC(C1CCNCC1)NS2(=O)=O` (stereo not given), the INHIBITION is reported as 19.3%.
With `O=C(NCc1nc2cc(F)ccc2[nH]1)c1ccc[nH]1`, the INHIBITION is on record as -7.16%.
As for `COCc1noc(Cn2c(C3CC3)nc3ccccc32)n1`, the INHIBITION was found to be 39.2%.
As for `CC(=O)Nc1ncc(S(=O)(=O)Nc2ccc3c(c2)OCCO3)s1`, the INHIBITION is 81.4%.
Turning to `NCC1CCC(C(NC(=O)c2ccccc2)c2ccccn2)CC1` (stereo not given), the INHIBITION is 48.8%.
Turning to `COCC1CN(Cc2ccoc2)Cc2cn(C)nc21` (stereo not given), the INHIBITION stood at 7.24%.
With `COC(=O)N1CCCCC1C(=O)N1CCCN(c2ccnc(C)c2)CC1` (stereo not given) the figure was 15.9%; with `CCc1nnc2n1CCN(C(=O)CCOc1cc(C)ccc1C)C2`, -3.19%.
